Some test systems named below: DU-145 prostate; K-562 leukemia; MALME-3M melanoma; MDA-MB-231 breast; RXF 393 renal; SF-268 CNS; SF-295 CNS; SF-539 CNS; UACC-257 melanoma; M14 melanoma; HCT-15 colon; HT29 colon; SNB-75 CNS; SNB-19 CNS; U251 CNS; PC-3 prostate; SK-MEL-5 melanoma; UACC-62 melanoma; LOX IMVI melanoma; SK-MEL-28 melanoma.
Common to all, as to assay: NCI-60 one-dose screen, 48 h (100 = growth as untreated, 0 = no growth, -100 = all killed)
Common to all, as to conditions: 10 µM unless noted

This is part of a sample that, as a whole, favours compounds with a hit. Of some 83,000 tested, about 20% had one in any assay.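 48-hour exposure, single concentration, 96-well plates; percent growth endpoint where 0 means no net growth. Active: below 10.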 A number with no mark means an inactive call. The source made the active and inactive calls.

Consider `CC(=O)n1nc(C(=O)OC(C)(C)c2ccccc2)c2ccccc21`, for which the growth in the assay with DU-145 prostate was 111%; in the assay on K-562 leukemia, 97%; in the assay with MALME-3M melanoma, 105%; in the assay on MDA-MB-231 breast, 85.4%; with RXF 393 renal, 92.2%; in the assay with SF-268 CNS, 99.2%. The growth is 93.1% in the assay with SF-295 CNS; 97.7% in the assay with SF-539 CNS; 89.5% in the assay on UACC-257 melanoma; 96.4% with M14 melanoma; 101% with HCT-15 colon; 97.5% with HT29 colon. Further, the growth in the assay with SNB-75 CNS was 80.8%; in the assay on SNB-19 CNS it was 95.7%; in the assay with U251 CNS, 98.6%; with PC-3 prostate, 92.3%; in the assay with SK-MEL-5 melanoma, 96.9%; in the assay on UACC-62 melanoma, 93%. Moreover, the growth in the assay with LOX IMVI melanoma is 91.2%; in the assay on SK-MEL-28 melanoma, 90.4%.
For `COc1cc(/C=C/C(=O)c2ccc(F)cc2)ccc1OCCCCOc1ccc(/C=C/C(=O)c2c(C)nc3ccccc3c2C)cc1OC`, the growth in the assay on DU-145 prostate was 157%; in the assay on K-562 leukemia it was 62.2%; in the assay with MALME-3M melanoma it was 105%; in the assay on MDA-MB-231 breast, 91.5%; in the assay with RXF 393 renal, -10.5% (active); in the assay on SF-268 CNS, 127%. Further, the growth with SF-295 CNS is 98.8%; in the assay on SF-539 CNS it was 138%; with UACC-257 melanoma, 70.3%; in the assay on M14 melanoma, 103%; with HCT-15 colon it was 96.5%; in the assay on HT29 colon, 100%. The growth in the assay with SNB-75 CNS was 97.1%; with SNB-19 CNS, 110%; with U251 CNS, 83.3%; with PC-3 prostate it was 93.2%; in the assay with SK-MEL-5 melanoma, 62.4%; in the assay with UACC-62 melanoma, 73.1%. Further, the growth with LOX IMVI melanoma was 90.2%; in the assay on SK-MEL-28 melanoma, 122%.
For `NC(=O)c1ccc(-c2c3ccccc3cc3c2ccc2ccccc23)cc1`, the growth was 53.3% in the assay on DU-145 prostate; 14% in the assay with K-562 leukemia; 54.7% in the assay with MALME-3M melanoma; 42.2% with MDA-MB-231 breast; 23% in the assay with RXF 393 renal; 56% in the assay on SF-268 CNS. For the same molecule, the growth with SF-295 CNS was 46.1%; in the assay on SF-539 CNS, 34.5%; with UACC-257 melanoma, 52.4%; in the assay on M14 melanoma, 14.9%; in the assay with HCT-15 colon, 28.3%; in the assay on HT29 colon it was -19.4% (active). Besides, the growth with SNB-75 CNS was 42.5%; in the assay with SNB-19 CNS it was 60.9%; in the assay with U251 CNS it was 42.5%; in the assay with PC-3 prostate it was 54.4%; in the assay on SK-MEL-5 melanoma, 40.8%; in the assay with UACC-62 melanoma it was 33.4%. Further, the growth was 33.3% in the assay with LOX IMVI melanoma and 60% in the assay with SK-MEL-28 melanoma.
In the case of `COc1cc(C2CC(c3ccc(Nc4nc(Nc5ccc(Cl)cc5)nc(Nc5ccc(Cl)cc5)n4)cc3)=NN2C(C)=O)cc(OC)c1OC` (stereo not given), the growth was 115% in the assay on DU-145 prostate; 73.5% with K-562 leukemia; 99.2% with MALME-3M melanoma; 102% in the assay on MDA-MB-231 breast; 92.4% with RXF 393 renal; 106% in the assay with SF-268 CNS. In addition, the growth is 102% with SF-295 CNS; 98.7% with SF-539 CNS; 103% with UACC-257 melanoma; 102% with M14 melanoma; 88.9% in the assay with HCT-15 colon; 97.2% with HT29 colon. Further, the growth with SNB-75 CNS was 106%; in the assay on SNB-19 CNS, 102%; in the assay on U251 CNS, 93.6%; with PC-3 prostate, 89.9%; in the assay with SK-MEL-5 melanoma, 81.3%; in the assay on UACC-62 melanoma, 90.1%. Besides, the growth with LOX IMVI melanoma is 105%; with SK-MEL-28 melanoma, 119%.
Consider `N=C(N)c1ccc(-c2ccc(-c3ccccc3)o2)cc1`, for which the growth was -11.2% (active) in the assay with DU-145 prostate; -33.2% (active) in the assay on K-562 leukemia; -81.5% (active) in the assay with MALME-3M melanoma; -58.2% (active) in the assay with MDA-MB-231 breast; -76.3% (active) in the assay on RXF 393 renal; -31.1% (active) with SF-268 CNS. The growth in the assay on SF-295 CNS was -70.4% (active); with SF-539 CNS, -83.7% (active); in the assay on UACC-257 melanoma, -72.4% (active); with M14 melanoma, -91.3% (active); in the assay with HCT-15 colon, -62.1% (active); in the assay with HT29 colon, -76.5% (active). Besides, the growth was 19.8% in the assay on SNB-75 CNS; -16.9% (active) in the assay on SNB-19 CNS; -77.7% (active) with U251 CNS; -23.3% (active) in the assay with PC-3 prostate; -80.6% (active) with SK-MEL-5 melanoma; -70% (active) with UACC-62 melanoma. Moreover, the figures for the growth in the assay with LOX IMVI melanoma and in the assay on SK-MEL-28 melanoma were -89.8% (active) and -61.1% (active), respectively.
`Nc1n[nH]c2cccc(C#Cc3cccc(C(=O)Nc4cc(C(F)(F)F)cc(C(F)(F)F)c4)c3)c12`: the growth with DU-145 prostate was 91.5%; in the assay with K-562 leukemia, 4.87% (active); in the assay on MALME-3M melanoma, 53.4%; in the assay on MDA-MB-231 breast, 51.9%; in the assay with RXF 393 renal, 50.5%; with SF-268 CNS, 68.8%. For the same molecule, the growth was 77.9% with SF-295 CNS; 53.3% with SF-539 CNS; 71.6% in the assay on UACC-257 melanoma; 34.1% with M14 melanoma; 70.4% with HCT-15 colon; 46.4% in the assay on HT29 colon. Further, the growth in the assay on SNB-75 CNS was 91.5%; in the assay on SNB-19 CNS, 105%; with U251 CNS, 84%; in the assay on PC-3 prostate, 33%; in the assay on SK-MEL-5 melanoma it was 73%; in the assay with UACC-62 melanoma, 50%. In addition, the values for the growth with LOX IMVI melanoma and with SK-MEL-28 melanoma were 41.2% and 62.1%, respectively.
`O=C(CN1C(=O)S/C(=C\C(Cl)=C\c2ccccc2)C1=O)NCCc1ccc(O)cc1`: the growth with DU-145 prostate was 18.2%; in the assay on K-562 leukemia, 10.1%; in the assay on MALME-3M melanoma, 52.1%; in the assay with MDA-MB-231 breast it was 30.4%; with RXF 393 renal, -22.7% (active); with SF-268 CNS it was 60.7%. The growth was 44% in the assay on SF-295 CNS; 15.6% in the assay with SF-539 CNS; 60.9% with UACC-257 melanoma; -26.7% (active) in the assay on M14 melanoma; 0.727% (active) with HCT-15 colon; 16.6% in the assay with HT29 colon. For the same molecule, the growth in the assay with SNB-75 CNS is 22%; in the assay on SNB-19 CNS, 34.3%; in the assay on U251 CNS it was 19.3%; in the assay with PC-3 prostate, 24.7%; in the assay on SK-MEL-5 melanoma it was 46%; in the assay with UACC-62 melanoma it was 8.67% (active). The growth with LOX IMVI melanoma is -51.5% (active); in the assay on SK-MEL-28 melanoma, 20.7%.
With `Cc1cn(-c2cc(NC(=O)c3cncc(C#Cc4cnc(N)c5ncccc45)c3)cc(C(F)(F)F)c2)cn1`, the growth in the assay with DU-145 prostate is 93.7%; in the assay with K-562 leukemia, 5.81% (active); in the assay on MALME-3M melanoma, 23.8%; in the assay with MDA-MB-231 breast it was 47.1%; with RXF 393 renal it was 59.6%; in the assay with SF-268 CNS it was 67.2%. The growth in the assay on SF-295 CNS was 91%; in the assay with SF-539 CNS, 72.3%; with UACC-257 melanoma it was 62.5%; in the assay with M14 melanoma it was 29.8%; in the assay on HCT-15 colon, 59.6%; in the assay on HT29 colon it was 35.4%. The growth in the assay on SNB-75 CNS is 89.4%; in the assay with SNB-19 CNS, 106%; in the assay with U251 CNS it was 85.7%; with PC-3 prostate, 84.7%; with SK-MEL-5 melanoma, 18.3%; with UACC-62 melanoma, 35.2%. Besides, the growth in the assay on LOX IMVI melanoma is 21.5%; in the assay with SK-MEL-28 melanoma, 40.5%.

(Values after PubChem BioAssay (NCI).)
